Experimental data: the supplement of paper PMC8728848
About 410 targets per protein were measured; listed, in parts, are those with the strongest signals and a random draw of the rest.

Assays:
Assay in all cases: glycan array binding signal (z-score within array); higher = stronger binding
Settings in all cases: glycan notation: IUPAC condensed, linker removed
Fuc(a1-2)Gal(b1-4)Glc6S = target: Fuc(a1-2)Gal(b1-4)Glc6S
Procedure, shortened: (§1)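 Columns mapping to the same glycan were averaged after glycan names were converted to IUPAC-condensed notation. The data come from 3228 arrays in the Consortium for Functional Glycomics database, limited to those with an available protein sequence. Binding is reported as a within-array Z-score averaged across arrays of one protein sequence and across linkers.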

[1] = target: Fuc(a1-2)[Gal(a1-3)]Gal(b1-4)GlcNAc
Procedure, shortened: as §1

[2] = target: Fuc(a1-3)[Gal3S(b1-4)]Glc
Procedure, shortened: as §1

[3] = target: Gal(b1-3)GalNAc(b1-3)Gal(b1-4)Glc
Procedure, shortened: as §1

[4] = target: Gal(b1-3)[Neu5Ac(a2-6)]GalNAc
Procedure, shortened: as §1

Gal3S(b1-4)Glc6S = target: Gal3S(b1-4)Glc6S
Procedure, shortened: as §1

Gal3S(b1-4)GlcNAc6S = target: Gal3S(b1-4)GlcNAc6S
Procedure, shortened: as §1

Gal3S6S(b1-4)GlcNAc6S = target: Gal3S6S(b1-4)GlcNAc6S
Procedure, shortened: as §1

Gal4S6S(b1-4)GlcNAc = target: Gal4S6S(b1-4)GlcNAc
Procedure, shortened: as §1

Gal6S(b1-4)Glc6S = target: Gal6S(b1-4)Glc6S
Procedure, shortened: as §1

GlcA(b1-6)Gal = target: GlcA(b1-6)Gal
Procedure, shortened: as §1

[5] = target: GlcNAc(b1-3)Gal(b1-3)GalNAc
Procedure, shortened: as §1

[6] = target: GlcNAc(b1-3)[GlcNAc(b1-6)]Gal(b1-4)GlcNAc
Procedure, shortened: as §1

[7] = target: GlcNAc(b1-3)[GlcNAc(b1-6)]GlcNAc
Procedure, shortened: as §1

[8] = target: GlcNAc(b1-4)Gal(b1-4)GlcNAc
Procedure, shortened: as §1

Man(a1-3)[Man(a1-6)]Man = target: Man(a1-3)[Man(a1-6)]Man
Procedure, shortened: as §1

[9] = target: Man(a1-3)[Man(a1-6)]Man(a1-6)[Man(a1-3)]Man(b1-4)GlcNAc(b1-4)GlcNAc
Procedure, shortened: as §1

[10] = target: Neu5Ac(a2-3)Gal(b1-3)GalNAc
Procedure, shortened: as §1

[11] = target: Neu5Ac(a2-3)Gal6S(b1-4)GlcNAc
Procedure, shortened: as §1

[12] = target: Neu5Gc(a2-3)Gal(b1-4)[Fuc(a1-4)]GlcNAc
Procedure, shortened: as §1

[13] = target: Fuc(a1-2)[Gal(a1-3)]Gal(b1-4)Glc
Procedure, shortened: as §1

[14] = target: Fuc(a1-2)[Gal(a1-3)]Gal(b1-4)GlcNAc(b1-2)Man(a1-3)[Fuc(a1-2)[Gal(a1-3)]Gal(b1-4)GlcNAc(b1-2)Man(a1-6)]Man(b1-4)GlcNAc(b1-4)GlcNAc
Procedure, shortened: as §1

[15] = target: Fuc(a1-2)[GalNAc(a1-3)]Gal
Procedure, shortened: as §1

[16] = target: Fuc(a1-2)[GalNAc(a1-3)]Gal(b1-4)Glc
Procedure, shortened: as §1

[17] = target: Fuc(a1-2)[GalNAc(a1-3)]Gal(b1-4)GlcNAc(b1-2)Man(a1-3)[Fuc(a1-2)[GalNAc(a1-3)]Gal(b1-4)GlcNAc(b1-2)Man(a1-6)]Man(b1-4)GlcNAc(b1-4)GlcNAc
Procedure, shortened: as §1

[18] = target: Fuc(a1-2)[GalNAc(a1-3)]Gal(b1-4)GlcNAc(b1-3)Gal(b1-4)GlcNAc
Procedure, shortened: as §1

[19] = target: Fuc(a1-2)[GalNAc(a1-3)]Gal(b1-4)GlcNAc(b1-3)Gal(b1-4)GlcNAc(b1-3)Gal(b1-4)GlcNAc
Procedure, shortened: as §1

[20] = target: Fuc(a1-3)[Gal(b1-4)]GlcNAc
Procedure, shortened: as §1

[21] = target: Fuc(a1-3)[GalNAc(b1-4)]GlcNAc
Procedure, shortened: as §1

[22] = target: Gal(b1-3)GalNAc(a1-3)[Fuc(a1-2)]Gal(b1-4)Glc
Procedure, shortened: as §1

[23] = target: Gal(b1-3)GalNAc(a1-3)[Fuc(a1-2)]Gal(b1-4)GlcNAc
Procedure, shortened: as §1

[24] = target: Gal(b1-3)GlcNAc(a1-6)Gal(b1-4)GlcNAc
Procedure, shortened: as §1

[25] = target: Gal(b1-3)GlcNAc(b1-3)Gal(b1-4)GlcNAc(b1-6)[Gal(b1-3)GlcNAc(b1-3)]Gal(b1-4)Glc
Procedure, shortened: as §1

[26] = target: Gal(b1-4)GalNAc(a1-3)[Fuc(a1-2)]Gal(b1-4)GlcNAc
Procedure, shortened: as §1

[27] = target: Gal(b1-4)GlcNAc(b1-2)Man(a1-3)[GlcNAc(b1-2)Man(a1-6)]Man(b1-4)GlcNAc(b1-4)GlcNAc
Procedure, shortened: as §1

[28] = target: Gal(b1-4)GlcNAc(b1-2)Man(a1-6)Man(b1-4)GlcNAc(b1-4)GlcNAc
Procedure, shortened: as §1

Gal4S(b1-4)GlcNAc = target: Gal4S(b1-4)GlcNAc
Procedure, shortened: as §1

Gal6S(b1-3)GlcNAc = target: Gal6S(b1-3)GlcNAc
Procedure, shortened: as §1

GlcA(b1-3)GlcNAc = target: GlcA(b1-3)GlcNAc
Procedure, shortened: as §1

[29] = target: GlcNAc(a1-4)Gal(b1-4)GlcNAc(b1-3)Gal(b1-4)Glc
Procedure, shortened: as §1

[30] = target: GlcNAc(b1-2)Man(a1-3)[GlcNAc(b1-4)][GlcNAc(b1-2)Man(a1-6)]Man(b1-4)GlcNAc(b1-4)GlcNAc
Procedure, shortened: as §1

[31] = target: GlcNAc(b1-2)[GlcNAc(b1-6)]Man(a1-6)[GlcNAc(b1-2)Man(a1-3)]Man(b1-4)GlcNAc(b1-4)GlcNAc
Procedure, shortened: as §1

[32] = target: GlcNAc(b1-2)[GlcNAc(b1-6)]Man(a1-6)[GlcNAc(b1-2)Man(a1-3)][GlcNAc(b1-4)]Man(b1-4)GlcNAc(b1-4)GlcNAc
Procedure, shortened: as §1

[33] = target: GlcNAc(b1-4)[GlcNAc(b1-6)]GalNAc
Procedure, shortened: as §1

Man(a1-2)Man(a1-3)Man = target: Man(a1-2)Man(a1-3)Man
Procedure, shortened: as §1

Man(a1-6)Man = target: Man(a1-6)Man
Procedure, shortened: as §1

Neu5Ac(a2-3)Gal = target: Neu5Ac(a2-3)Gal
Procedure, shortened: as §1

[34] = target: Neu5Ac(a2-3)Gal(b1-3)[Neu5Ac(a2-3)Gal(b1-4)]GlcNAc
Procedure, shortened: as §1

[35] = target: Neu5Ac(a2-3)Gal(b1-4)GlcNAc(b1-3)Gal(b1-4)GlcNAc(b1-3)Gal(b1-4)GlcNAc
Procedure, shortened: as §1

[36] = target: Neu5Ac(a2-6)Gal(b1-3)GlcNAc(b1-3)[Gal(b1-4)GlcNAc(b1-6)]Gal(b1-4)Glc
Procedure, shortened: as §1

[37] = target: Neu5Ac(a2-6)Gal(b1-4)GlcNAc(b1-2)Man(a1-3)Man(b1-4)GlcNAc(b1-4)GlcNAc
Procedure, shortened: as §1

[38] = target: Neu5Ac(a2-6)Gal(b1-4)GlcNAc(b1-3)Gal(b1-4)GlcNAc
Procedure, shortened: as §1

B1: Annexin-A1 (Mus musculus), P10107 (protein)
chain: MAMVSEFLKQARFLENQEQEYVQAVKSYKGGPGSAVSPYPSFNVSSDVAALHKAIMVKGVDEATIIDILTKRTNAQRQQIKAAYLQENGKPLDEVLRKALTGHLEEVVLAMLKTPAQFDADELRGAMKGLGTDEDTLIEILTTRSNEQIREINRVYREELKRDLAKDITSDTSGDFRKALLALAKGDRCQDLSVNQDLADTDARALYEAGERRKGTDVNVFTTILTSRSFPHLRRVFQNYGKYSQHDMNKALDLELKGDIEKCLTTIVKCATSTPAFFAEKLYEAMKGAGTRHKALIRIMVSRSEIDMNEIKVFYQKKYGISLCQAILDETKGDYEKILVALCGGN
- glycan array binding signal (z-score) (Fuc(a1-2)Gal(b1-4)Glc6S): 1.79
- glycan array binding signal (z-score) [1]: -0.684
- glycan array binding signal (z-score) [2]: -0.177
- glycan array binding signal (z-score) [3]: -0.151
- glycan array binding signal (z-score) [4]: -0.343
- glycan array binding signal (z-score) (Gal3S(b1-4)Glc6S): 3.21
- glycan array binding signal (z-score) (Gal3S(b1-4)GlcNAc6S): 1.83
- glycan array binding signal (z-score) (Gal3S6S(b1-4)GlcNAc6S): 7.38
- glycan array binding signal (z-score) (Gal4S6S(b1-4)GlcNAc): 1.13
- glycan array binding signal (z-score) (Gal6S(b1-4)Glc6S): 3.55
- glycan array binding signal (z-score) (GlcA(b1-6)Gal): 0.482
- glycan array binding signal (z-score) [5]: -0.049
- glycan array binding signal (z-score) [6]: -0.758
- glycan array binding signal (z-score) [7]: -0.452
- glycan array binding signal (z-score) [8]: -0.318
- glycan array binding signal (z-score) (Man(a1-3)[Man(a1-6)]Man): -0.165
- glycan array binding signal (z-score) [9]: -0.176
- glycan array binding signal (z-score) [10]: -0.573
- glycan array binding signal (z-score) [11]: -0.076
- glycan array binding signal (z-score) [12]: -0.436

B2: Gal 4 (Canis lupus) (protein)
chain: MAYVPAPGYQPTYNPTLPYNKPIPGGLSVGMSVYIQGITSEHMRRFCVNFVAGAHPGSDIAFHFNPRFDGWDKVVFNSHLGGKWGSEEKKRSMPFRKGTHFELVFMVLAEHYKVVVNGNPFYEFGHRLPLQLVTHLQVEGDVELQSINFIGGTQPLGQGPGHTQQQPSSLPTMEGPPVFNPPVPFRKRLQGGLTVRRTVIIKGFVPFTSKSFVINFMVESSGDLALHINPRLTEGLVVRNSCLNGSWGSEDRKLSYNPFIPGQFFDLSIRCGMDRFKVYANGQHLFDFSHRLLALQNVDMLEINGDVTLSYIQV
- glycan array binding signal (z-score) (Fuc(a1-2)Gal(b1-4)Glc6S): 0.071
- glycan array binding signal (z-score) [13]: 8.77
- glycan array binding signal (z-score) [14]: 2.77
- glycan array binding signal (z-score) [15]: -0.155
- glycan array binding signal (z-score) [16]: 5.95
- glycan array binding signal (z-score) [17]: 3.76
- glycan array binding signal (z-score) [18]: 7.32
- glycan array binding signal (z-score) [19]: 0.359
- glycan array binding signal (z-score) [20]: -0.151
- glycan array binding signal (z-score) [21]: -0.147
- glycan array binding signal (z-score) [22]: 11.1
- glycan array binding signal (z-score) [23]: 2.63
- glycan array binding signal (z-score) [24]: -0.137
- glycan array binding signal (z-score) [25]: -0.146
- glycan array binding signal (z-score) [26]: 3.3
- glycan array binding signal (z-score) [27]: -0.154
- glycan array binding signal (z-score) [28]: -0.156
- glycan array binding signal (z-score) (Gal4S(b1-4)GlcNAc): -0.144
- glycan array binding signal (z-score) (Gal6S(b1-3)GlcNAc): -0.135
- glycan array binding signal (z-score) (GlcA(b1-3)GlcNAc): 0.144
- glycan array binding signal (z-score) [29]: -0.147
- glycan array binding signal (z-score) [30]: -0.148
- glycan array binding signal (z-score) [31]: -0.148
- glycan array binding signal (z-score) [32]: -0.148
- glycan array binding signal (z-score) [33]: -0.147
- glycan array binding signal (z-score) (Man(a1-2)Man(a1-3)Man): -0.142
- glycan array binding signal (z-score) (Man(a1-6)Man): -0.148
- glycan array binding signal (z-score) (Neu5Ac(a2-3)Gal): -0.152
- glycan array binding signal (z-score) [10]: -0.145
- glycan array binding signal (z-score) [34]: -0.156
- glycan array binding signal (z-score) [35]: -0.153
- glycan array binding signal (z-score) [11]: -0.16
- glycan array binding signal (z-score) [36]: -0.151
- glycan array binding signal (z-score) [37]: -0.151
- glycan array binding signal (z-score) [38]: -0.151
